Results on 8 compounds are retold here after PubChem BioAssay (NCATS).

Test [1] concerns the target Estrogen receptor (Homo sapiens) (UniProt P03372). Description: qHTS assay for small molecule agonists of estrogen receptor alpha signaling (AID 588514).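 Further: 0% = vehicle only and 100% = reference agonist; nearly all actives have a fitted effect of over 70% in size.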 Put shortly: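 Reporter-gene assay. […] controls beta-lactamase in HEK 293 GripTite cells; after 18 hrs with compound, CCF4 substrate is added for 2 hrs and fluorescence is read.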
For orientation: In qHTS, concentration-response curves come from the screen itself.

For test [2], the target named is Glucocorticoid receptor (Homo sapiens) (UniProt P04150). The test is described as follows: qHTS assay for small molecule agonists of glucocorticoid receptor signaling (AID 588532; active means well fitted curve in the direction sought with a large enough effect in the signal ratio, with a control signal flat; the % refers to the signal ratio;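 further: 100% = dexamethasone at 0.1 µM and 0% = DMSO only wells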). To be noted: HeLa MMTV-bla, beta-lactamase ratio, agonist, 18 h; stronger effect = higher value; percent of dexamethasone control, DMSO zero. The procedure, abridged: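 MMTV-bla HeLa beta-lactamase reporter cells in 1% charcoal/dextran FBS medium, compounds up to 92 uM for 18 h at 37 C, CCF4 readout; normalized to 0.1 uM dexamethasone (100%), EC50 and efficacy from Hill fits.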
Sequence of Glucocorticoid receptor (Homo sapiens) (P04150 whole entry, looked up): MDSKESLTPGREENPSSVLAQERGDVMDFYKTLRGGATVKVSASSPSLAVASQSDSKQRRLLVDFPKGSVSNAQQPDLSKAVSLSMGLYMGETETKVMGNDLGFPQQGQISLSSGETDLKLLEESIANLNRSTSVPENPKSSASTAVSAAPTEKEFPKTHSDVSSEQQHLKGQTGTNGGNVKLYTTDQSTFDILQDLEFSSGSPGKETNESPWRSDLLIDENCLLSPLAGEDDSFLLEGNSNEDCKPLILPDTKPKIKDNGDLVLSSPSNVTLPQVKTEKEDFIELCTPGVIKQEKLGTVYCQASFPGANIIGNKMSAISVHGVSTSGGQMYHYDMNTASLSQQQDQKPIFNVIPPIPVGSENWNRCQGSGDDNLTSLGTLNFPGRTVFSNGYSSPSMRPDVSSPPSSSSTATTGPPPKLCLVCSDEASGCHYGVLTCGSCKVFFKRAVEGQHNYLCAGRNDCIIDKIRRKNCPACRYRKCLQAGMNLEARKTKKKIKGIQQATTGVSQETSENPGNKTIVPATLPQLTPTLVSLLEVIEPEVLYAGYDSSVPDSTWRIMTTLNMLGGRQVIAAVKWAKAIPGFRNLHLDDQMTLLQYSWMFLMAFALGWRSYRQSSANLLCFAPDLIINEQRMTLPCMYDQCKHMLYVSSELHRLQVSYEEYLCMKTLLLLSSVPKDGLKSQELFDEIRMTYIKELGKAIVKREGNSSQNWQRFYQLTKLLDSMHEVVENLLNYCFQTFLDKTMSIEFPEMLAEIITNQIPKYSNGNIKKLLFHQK

For test [3] the target is unchanged. The test is described as follows: qHTS assay for small molecule antagonists of glucocorticoid receptor signaling (AID 588533; active means well fitted inhibition curve with a large enough effect in the signal ratio, with a control signal flat, not every such curve was filed as active; the % refers to the signal ratio; further: on the % scale 0 is the no-effect control and ±100 the full control effect). The procedure, abridged:
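Antagonist-mode qHTS: compound titrations added to GRE-bla HeLa cells, then dexamethasone 2 nM final; 18 h, 37 C. CCF4 FRET fluorescence normalized to dexamethasone and DMSO; IC50 from Hill fit.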

Test [4] in a line: qHTS assay for small molecule antagonists of peroxisome proliferator-activated receptor delta signaling (AID 588535; active means well fitted inhibition curve with a large enough effect in the signal ratio, with a control signal flat, not every such curve was filed as active; the % refers to the signal ratio;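 on max response: cells co-treated with a PPAR-delta agonist as stimulator during compound exposure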). Conditions: HEK293T PPARd-UAS-bla, beta-lactamase FRET ratio, 18 h; 460 nm channel. Put shortly:
(§1)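 Cells were seeded at 4000 per well in assay medium containing 2% charcoal/dextran FBS and held 5 hrs at 37 C. Compounds were then added for 18 hrs. CCF4 substrate was applied for 2 hrs at room temperature before fluorescence reading.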

Test [5] addresses Peroxisome proliferator-activated receptor delta (Homo sapiens) (UniProt Q03181). Described as above. The procedure, abridged:
as §1

In test [6] the target is Peroxisome proliferator-activated receptor gamma (Homo sapiens) (UniProt P37231). Description: qHTS assay for small molecule agonists of peroxisome proliferator-activated receptor gamma signaling (AID 588536; active means well fitted curve in the direction sought with a large enough effect in the signal ratio, with a control signal flat, not every such curve was filed as active; the % refers to the signal ratio;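 further: 0% = DMSO basal wells and 100% = rosiglitazone at 2 µM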). The procedure, abridged:
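PPAR-gamma-UAS-bla HEK293 cells in medium with 1% charcoal/dextran-treated FBS were exposed to compounds for 16 h at 37 C. Beta-lactamase activity was read with CCF4 substrate (405 nm excitation, 460/530 nm emission).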

Test [7] concerns the target Vitamin D3 receptor (Homo sapiens) (UniProt P11473). Description: qHTS assay for small molecule antagonists of vitamin D receptor signaling (AID 588541).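 Further: receptor activated by calcitriol during compound treatment; series mostly up to about 77 µM; on the % scale 0 is the no-effect control and ±100 the full control effect.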 Put shortly: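 VDR-UAS-bla HEK293T cells in 2% charcoal-stripped FBS were stimulated with 1-alpha,25-dihydroxyvitamin D3 (3 nM final) plus compound for 16 h at 37 C. The beta-lactamase CCF4 readout was normalized to 50 nM agonist and DMSO, and Hill fits gave IC50.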

For test [8] the target is unchanged. Description: qHTS assay for small molecule agonists of vitamin D receptor signaling (AID 588543).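 Further: 0% = DMSO basal and 100% = reference agonist control.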 The procedure, abridged: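 Measured: β-lactamase reporter activity (CCF4, 405 nm excitation, 460/530 nm emission) in HEK293T VDR-UAS-bla cells after 16 h compound exposure at 37 °C. Normalization against 50 nM 1α,25-dihydroxyvitamin D3 and DMSO; Hill-fit EC50.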

The target of test [9] is Thyroid hormone receptor beta (Homo sapiens) (UniProt P10828). Description: qHTS assay for small molecule agonists of thyroid hormone receptor beta signaling (AID 588545).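 Further: 0% = DMSO only and 100% = 10 nM T3.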 Put shortly:
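TR-UAS-bla GripTite HEK 293 cells (2500/well, medium with 2% charcoal/dextran FBS) were treated in agonist mode for 18 h at 37 C, titrated. Beta-lactamase was read by CCF4 ratio after 2 h; normalized to 10 nM T3 (100%) and DMSO, Hill-fitted for EC50 and efficacy.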

Test [10] is described as follows: qHTS assay for small molecule antagonists of retinoid X receptor alpha signaling (AID 588546; active means well fitted inhibition curve with a large enough effect in the signal ratio, with a control signal flat, not every such curve was filed as active; the % refers to the signal ratio;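 further: cells stimulated with 9-cis-retinoic acid as agonist; on the % scale 0 is the no-effect control and ±100 the full control effect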). Conditions: HEK293T RXRa-UAS-bla, beta-lactamase ratio, antagonist mode; measured here: W530 green channel, cytotoxicity proxy. The procedure, abridged: (§2)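 Beta-lactamase reporter inhibition, read as CCF4 fluorescence ratio (ex 405, em 460/530 nm) after 2 h at RT. HEK293T UAS-bla cells, 2500/well, were stimulated with 9-cis-RA at 500 or 100 nM final alongside test compound for 18 h at 37 C.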

Test [11] deals with Retinoic acid receptor RXR-alpha (Homo sapiens) (UniProt P19793). Described as above. To be noted: HEK293T RXRa-UAS-bla, beta-lactamase ratio, antagonist mode. The procedure, abridged: as §2
Sequence of Retinoic acid receptor RXR-alpha (Homo sapiens) (P19793 whole entry, looked up): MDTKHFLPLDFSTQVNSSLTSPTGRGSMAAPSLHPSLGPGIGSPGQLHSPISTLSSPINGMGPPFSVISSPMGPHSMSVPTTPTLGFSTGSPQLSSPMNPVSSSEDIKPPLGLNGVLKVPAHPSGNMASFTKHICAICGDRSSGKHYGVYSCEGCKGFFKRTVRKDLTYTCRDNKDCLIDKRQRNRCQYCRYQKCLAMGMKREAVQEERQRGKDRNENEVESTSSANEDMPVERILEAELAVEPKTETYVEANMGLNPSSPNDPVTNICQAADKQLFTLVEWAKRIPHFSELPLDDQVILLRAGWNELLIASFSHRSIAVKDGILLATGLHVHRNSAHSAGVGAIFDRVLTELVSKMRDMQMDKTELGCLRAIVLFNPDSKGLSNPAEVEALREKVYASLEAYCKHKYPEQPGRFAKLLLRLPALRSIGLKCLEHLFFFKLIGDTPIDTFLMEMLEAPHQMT
Test [12] addresses Thyroid hormone receptor beta (Homo sapiens) (UniProt P10828). The test is described as follows: qHTS assay for small molecule antagonists of thyroid hormone receptor beta signaling (AID 588547; active means well fitted inhibition curve with a large enough effect in the signal ratio, with a control signal flat, not every such curve was filed as active; the % refers to the signal ratio;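 further: cells stimulated with 0.4 nM T3 agonist during compound exposure; series mostly up to about 77 µM; on the % scale 0 is the no-effect control and ±100 the full control effect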). To be noted: TR-UAS-bla HEK293, beta-lactamase ratio, antagonist mode, 18 h. The procedure, abridged:
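TR-UAS-bla GripTite HEK293 cells in 2% charcoal/dextran FBS medium; compounds 0.59 nM to 92 uM with T3 at 0.4nM final, 18 h at 37 C. Beta-lactamase read by CCF4 fluorescence (460/530 nm); Hill fits gave IC50 and efficacy.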

Test [13] concerns the target Luciferin 4-monooxygenase (Photinus pyralis) (UniProt P08659). Description: Biochemical firefly luciferase enzyme assay for NPC (AID 624030; active means well fitted curve in the direction sought with a large enough effect; an effect the other way counts as inactive or inconclusive;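 further: purified P. pyralis luciferase at 10 nM with luciferin and ATP substrate; series mostly up to about 59 µM; 0% = DMSO and -100% = full luciferase inhibition by PTC124 control; nearly all actives have a fitted effect of over 70% in size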). The procedure, abridged:
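Purified P. pyralis luciferase at 10 nM in 50 mM Tris Acetate (final), luminescence read within 5 minutes of enzyme addition to compounds. Activity normalised to PTC124 versus DMSO; concentration-response curves classed by r2, magnitude and activity.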

Test [14] is described as follows: S16 Schwann cell viability assay (CellTiter-Glo assay) (AID 624031; active means well fitted curve in the direction sought with a large enough effect; an effect the other way counts as inactive or inconclusive;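 further: cellular ATP luminescence as a viability measure; series mostly up to about 58 µM; plate controls were DMSO-treated cells for no effect and cell-free wells for full effect; nearly all actives have a fitted effect of over 70% in size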). Put shortly: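 Native S16 rat Schwann cells, 500-750 cells/well in DMEM with 10% FBS, dosed with compound after overnight culture and incubated 24h at 37 degree Celsius/5% CO2. Viability by CellTiter-Glo luminescence; % activity normalized to no-cell wells and DMSO-treated cells.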
On the technique in general: In ATP-based viability assays light output follows the ATP content of the culture.

The nature of test [15]: qHTS assay for small molecule agonists of retinoid X receptor alpha signaling (AID 588544).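 On activation: 0% = DMSO basal wells and 100% = reference agonist.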 To be noted: HEK293T RXRa-UAS-bla, beta-lactamase reporter, 18 h; 530 nm emission.
The target in test [16] is Retinoic acid receptor RXR-alpha (Homo sapiens) (UniProt P19793). The description is as above.
The target of test [17] is Voltage-gated inwardly rectifying potassium channel KCNH2 (Homo sapiens) (UniProt Q12809). The test is described as follows: qHTS Assay for Small Molecule Inhibitors of the Human hERG Channel Activity (AID 588834; active means well fitted curve in the direction sought with a large enough effect; an effect the other way counts as inactive or inconclusive;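 further: top concentration of the series differs between compounds; on the % scale 0 is the no-effect control and ±100 the full control effect; lower thallium flux fluorescence means stronger hERG block; nearly all actives have a fitted effect of over 50% in size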). Put shortly:
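Blockade is seen as reduced FluxOR thallium-flux fluorescence in U2OS cells expressing hERG from a BacMam construct, in Opti-MEM with 2% FCS. Concentration-response data fitted to the Hill equation for AC50.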

For test [18], the target named is Bile acid receptor (Homo sapiens) (UniProt Q96RI1). Description: qHTS assay for small molecule antagonists of farnesoid X receptor signaling (AID 588526). Further: on the % scale 0 is the no-effect control and ±100 the full control effect. The procedure, abridged: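 Antagonist mode: titrated compounds tested against chenodeoxycholic acid stimulation (normalized to 50 uM CDCA and DMSO) in GeneBLAzer HEK293T cells for 16 h. Beta-lactamase read by CCF4 fluorescence; IC50 from Hill fits.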

Where “and” joins values, the source holds several entries; their conditions need not be identical. Equal entries are not always repeated. Results filed as inconclusive are left out. Calls of active or inactive are those of the source. Unless noted, the call rests on the fitted dose curve.

Sequence of Estrogen receptor (Homo sapiens) (P03372 whole entry, looked up): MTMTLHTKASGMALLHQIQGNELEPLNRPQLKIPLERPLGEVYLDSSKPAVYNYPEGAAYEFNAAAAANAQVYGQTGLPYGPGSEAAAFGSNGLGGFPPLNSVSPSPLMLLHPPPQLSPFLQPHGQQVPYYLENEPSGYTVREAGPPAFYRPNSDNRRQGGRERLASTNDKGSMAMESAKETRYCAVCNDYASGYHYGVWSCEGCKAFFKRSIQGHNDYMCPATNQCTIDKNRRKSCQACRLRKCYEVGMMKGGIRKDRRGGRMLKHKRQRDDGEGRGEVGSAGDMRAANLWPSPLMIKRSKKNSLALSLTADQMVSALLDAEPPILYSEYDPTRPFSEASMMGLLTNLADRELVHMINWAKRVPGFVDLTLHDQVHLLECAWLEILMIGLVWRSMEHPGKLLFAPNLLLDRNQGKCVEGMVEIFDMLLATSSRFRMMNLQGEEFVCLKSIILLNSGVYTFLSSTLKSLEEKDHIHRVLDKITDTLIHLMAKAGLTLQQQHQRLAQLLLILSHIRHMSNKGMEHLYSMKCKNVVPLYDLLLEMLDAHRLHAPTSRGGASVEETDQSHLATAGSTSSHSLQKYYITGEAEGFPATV
Sequence of Peroxisome proliferator-activated receptor gamma (Homo sapiens) (P37231 whole entry, looked up): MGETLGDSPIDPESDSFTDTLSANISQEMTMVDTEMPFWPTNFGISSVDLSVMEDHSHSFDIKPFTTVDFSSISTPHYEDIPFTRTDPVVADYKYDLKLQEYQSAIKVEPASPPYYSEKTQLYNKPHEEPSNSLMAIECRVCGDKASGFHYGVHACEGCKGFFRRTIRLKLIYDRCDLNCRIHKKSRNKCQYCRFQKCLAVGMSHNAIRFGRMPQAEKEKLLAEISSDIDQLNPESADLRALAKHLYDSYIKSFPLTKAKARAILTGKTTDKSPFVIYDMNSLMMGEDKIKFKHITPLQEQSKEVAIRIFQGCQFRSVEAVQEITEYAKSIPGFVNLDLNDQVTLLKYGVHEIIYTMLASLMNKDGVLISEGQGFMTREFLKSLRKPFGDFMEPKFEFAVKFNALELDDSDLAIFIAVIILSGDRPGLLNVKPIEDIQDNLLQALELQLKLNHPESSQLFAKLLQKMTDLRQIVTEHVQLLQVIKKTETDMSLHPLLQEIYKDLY
Sequence of Voltage-gated inwardly rectifying potassium channel KCNH2 (Homo sapiens) (Q12809 whole entry, looked up): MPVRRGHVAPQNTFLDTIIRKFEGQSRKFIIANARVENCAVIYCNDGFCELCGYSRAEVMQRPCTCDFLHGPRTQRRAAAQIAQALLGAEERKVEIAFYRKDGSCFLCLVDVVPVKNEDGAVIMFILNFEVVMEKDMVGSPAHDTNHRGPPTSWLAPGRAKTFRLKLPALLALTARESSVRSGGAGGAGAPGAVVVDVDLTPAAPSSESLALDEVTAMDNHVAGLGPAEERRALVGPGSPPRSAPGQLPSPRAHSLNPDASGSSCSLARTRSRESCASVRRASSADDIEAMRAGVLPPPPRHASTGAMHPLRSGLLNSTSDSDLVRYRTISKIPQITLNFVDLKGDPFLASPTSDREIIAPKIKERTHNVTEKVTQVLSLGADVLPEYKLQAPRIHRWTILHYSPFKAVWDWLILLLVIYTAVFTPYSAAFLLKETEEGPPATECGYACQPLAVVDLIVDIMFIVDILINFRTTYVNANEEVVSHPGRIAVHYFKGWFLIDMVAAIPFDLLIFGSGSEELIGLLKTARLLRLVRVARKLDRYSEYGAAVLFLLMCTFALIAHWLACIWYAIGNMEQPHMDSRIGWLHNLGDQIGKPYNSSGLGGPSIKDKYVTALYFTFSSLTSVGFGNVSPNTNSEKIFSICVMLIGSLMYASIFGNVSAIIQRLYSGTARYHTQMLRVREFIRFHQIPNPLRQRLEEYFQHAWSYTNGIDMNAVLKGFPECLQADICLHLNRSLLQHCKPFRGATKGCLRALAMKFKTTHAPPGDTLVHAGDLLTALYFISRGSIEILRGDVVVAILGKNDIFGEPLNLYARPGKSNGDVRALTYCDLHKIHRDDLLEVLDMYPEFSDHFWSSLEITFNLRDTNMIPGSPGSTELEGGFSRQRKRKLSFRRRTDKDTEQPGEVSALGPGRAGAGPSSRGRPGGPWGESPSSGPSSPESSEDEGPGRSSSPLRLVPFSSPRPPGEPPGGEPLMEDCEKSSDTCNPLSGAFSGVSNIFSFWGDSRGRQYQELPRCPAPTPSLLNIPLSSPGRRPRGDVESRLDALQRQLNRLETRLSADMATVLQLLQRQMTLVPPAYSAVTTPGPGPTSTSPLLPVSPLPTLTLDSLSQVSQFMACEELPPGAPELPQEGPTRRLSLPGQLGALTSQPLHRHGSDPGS
Sequence of Vitamin D3 receptor (Homo sapiens) (P11473 whole entry, looked up): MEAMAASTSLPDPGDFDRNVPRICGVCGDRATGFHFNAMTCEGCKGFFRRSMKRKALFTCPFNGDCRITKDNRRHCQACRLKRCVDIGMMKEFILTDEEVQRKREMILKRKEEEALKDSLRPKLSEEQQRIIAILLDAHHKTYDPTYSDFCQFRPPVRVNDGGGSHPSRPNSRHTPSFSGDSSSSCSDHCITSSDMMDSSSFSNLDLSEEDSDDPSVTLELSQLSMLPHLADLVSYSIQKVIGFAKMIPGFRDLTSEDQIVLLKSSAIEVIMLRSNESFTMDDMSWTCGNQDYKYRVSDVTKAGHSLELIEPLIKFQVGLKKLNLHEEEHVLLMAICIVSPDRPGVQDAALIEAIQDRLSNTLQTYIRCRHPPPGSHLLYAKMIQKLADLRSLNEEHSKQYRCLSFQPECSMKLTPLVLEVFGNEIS
Sequence of Thyroid hormone receptor beta (Homo sapiens) (P10828 whole entry, looked up): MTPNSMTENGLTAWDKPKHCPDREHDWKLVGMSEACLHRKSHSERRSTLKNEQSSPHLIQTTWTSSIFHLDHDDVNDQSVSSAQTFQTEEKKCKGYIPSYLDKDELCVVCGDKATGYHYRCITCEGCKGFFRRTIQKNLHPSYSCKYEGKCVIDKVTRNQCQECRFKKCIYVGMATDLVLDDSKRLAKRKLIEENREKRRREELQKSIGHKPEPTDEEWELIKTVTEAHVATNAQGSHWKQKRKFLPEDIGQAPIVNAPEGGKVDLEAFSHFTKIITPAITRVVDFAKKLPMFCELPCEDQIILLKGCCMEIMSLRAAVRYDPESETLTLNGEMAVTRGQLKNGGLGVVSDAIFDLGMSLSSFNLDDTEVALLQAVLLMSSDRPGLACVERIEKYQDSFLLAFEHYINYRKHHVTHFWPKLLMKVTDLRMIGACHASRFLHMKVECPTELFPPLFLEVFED
Sequence of Luciferin 4-monooxygenase (Photinus pyralis) (P08659 whole entry, looked up): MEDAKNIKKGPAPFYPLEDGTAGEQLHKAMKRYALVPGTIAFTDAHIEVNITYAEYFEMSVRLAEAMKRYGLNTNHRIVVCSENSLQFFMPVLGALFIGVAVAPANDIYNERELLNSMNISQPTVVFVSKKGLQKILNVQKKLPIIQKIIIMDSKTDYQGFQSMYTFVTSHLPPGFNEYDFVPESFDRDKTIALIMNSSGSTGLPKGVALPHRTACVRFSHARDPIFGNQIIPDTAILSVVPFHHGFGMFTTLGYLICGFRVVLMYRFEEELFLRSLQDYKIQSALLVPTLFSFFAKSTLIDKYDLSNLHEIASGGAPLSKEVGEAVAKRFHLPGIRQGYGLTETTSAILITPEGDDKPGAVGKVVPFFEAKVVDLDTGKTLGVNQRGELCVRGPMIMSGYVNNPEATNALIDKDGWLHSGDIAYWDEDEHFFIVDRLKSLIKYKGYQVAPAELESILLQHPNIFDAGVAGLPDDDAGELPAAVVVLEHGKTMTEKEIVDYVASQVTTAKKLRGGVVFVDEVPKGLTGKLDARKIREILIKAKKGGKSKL

For the compound `O=C(O)CCCCC1CCSS1` (stereo unspecified), the call in test [1], in test [3], in test [5], in test [6], in [7] and in test [8] was inactive. Moreover, the call in test [9] and in test [14] was inactive. Also, the activation in test [2] was -0.0197% (inactive) and 20% (inactive). Also, the max response was 4.26% in test [4], -14.4% in test [10] and -5.4% (inactive) in test [11]. Moreover, in test [12], the activity change % (negative = inhibition) is 1.34% (inactive). In addition, the Potency result in test [13] was “inactive”.
Take `CCCCOC(=O)c1ccc(N)cc1`: the activation in test [2] was -4.26% (inactive). The call in [6], in [7], in [8], in [16], in test [9] and in [14] was inactive. Besides, the max response is 8.21% in test [15], -1.8% in test [10] and -25.6% (inactive) in test [11]. Besides, the Potency result in test [17] was “inactive”.
On to `CC(=O)OCC(COC(C)=O)OC(C)=O`, for which the activation in test [2] is -5.82% (inactive). The outcome in [3], in [5], in test [6], in test [7], in test [8] and in [16] was inactive. The compound was classed as inactive in [9] and in test [14]. Further, the max response is -24.1% and 22.8% in [4]; -12.6% and -13.8% in test [15]; -8.38% in test [10]; 4.6% (inactive) in [11]. Further, the activity change % (negative = inhibition) in [12] is -1.64% (inactive) and -0.0126% (inactive). The Potency entry in test [17] and in test [13] was “inactive” in each case.
For `CCN(CC)C(=O)c1cccc(C)c1`, the result in test [1], in test [18], in test [3], in test [5], in test [6] and in [7] was inactive. Further, the call in test [8], in test [16] and in test [14] was inactive. Also, the activation in test [2] is -2.58% (inactive) and -6.82% (inactive). Further, the max response in [4] was -21.8%; in test [15], -4.92% and 6.96%; in [10] it was -0.756% and -2.65%; in [11], 0.203% (inactive) and -8.17% (inactive). In addition, the activity change % (negative = inhibition) in test [12] is -13.1% (inactive). Further, the Potency entry in test [17] and in test [13] was “inactive” each time.
On to `CC1CC(OC(=O)c2ccccc2O)CC(C)(C)C1` (stereo unspecified), for which the activation in test [2] was 2.49% (inactive). Further, the compound was classed as inactive in [3], in test [5], in [6], in [9] and in test [14]. Further, the results for the max response in [4], in [10] and in test [11] were 23.9%, -9.52% and 14.2% (inactive), respectively. The activity change % (negative = inhibition) in [12] was -8.08% (inactive). The Potency result in test [13] was “inactive”.
On to `O=C1c2cccc(O)c2C(=O)c2c(O)cccc21`, for which the call in [8] and in test [14] was inactive. In addition, the activity change % (negative = inhibition) in [12] is -11.3% (inactive). Besides, the Potency result in test [17] and in test [13] was “inactive” in each case.
As to `C=CCNC(N)=S`, the max response in [4] is 13.5%; in [15] it was 14.7%; in test [10], -1.13%; in [11], -16.9% (inactive). Also, the compound was classed as inactive in test [5], in [6], in test [7], in test [8], in [16] and in test [9]. In addition, the call in test [14] was inactive. Besides, in test [12], the activity change % (negative = inhibition) was -17.1% (inactive). The Potency result in test [17] and in test [13] was “inactive” throughout.
Regarding `CCCCCCCC(=O)OCC(COC(=O)CCCCCCC)OC(=O)CCCCCCC`, the outcome in [1], in test [18], in test [3], in test [5], in [6] and in test [7] was inactive. The compound was called inactive in test [8], in [16], in test [9] and in [14]. For the same compound, the activation in [2] is 2.19% (inactive). The max response in test [4] was 17.8%; in test [15], -2.18%; in test [10] it was -12.4%; in test [11], 4.61% (inactive). The activity change % (negative = inhibition) in test [12] was -4.42% (inactive). The Potency entry in test [17] and in test [13] was “inactive” each time.
